Rows were chosen to be rich in hits. Some 11% of all compounds tested hit in one or more screens of this group.
JMJD2A Tudor inh: qHTS Assay for Inhibitors of JMJD2A-Tudor Domain. AID 504339, 2011. Potency, µM (series often up to 114 µM), actives largely listed as inhibitors. AlphaScreen JMJD2A-Tudor / H3K4me3 peptide binding. 390,000 tested, 4.4% active. Lysine-specific demethylase 4A (Homo sapiens), O75164; note: nearly all actives have a fitted effect of over 50% in size
L3MBTL1 block: qHTS Assay for the Inhibitors of L3MBTL1; Lethal(3)malignant brain tumor-like protein 1 (Homo sapiens), Q9Y468; Potency, µM (titrated, usually from 57.1 µM), most hits filed as inhibitors; AlphaScreen L3MBTL1–H3K9me1 peptide binding; 230,000 tested, 0.66% active; note: nearly all actives have a fitted effect of over 60% in size
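Displacement of a biotinylated histone H3(1-15) peptide monomethylated at Lys9 (75 nM) from L3MBTL1 (50 nM) was measured by AlphaScreen after a 30 min room-temperature compound incubation; cefsulodin titration served as intraplate control.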
G9a block: qHTS Assay for Inhibitors of Histone Lysine Methyltransferase G9a; Histone-lysine N-methyltransferase EHMT2 (Homo sapiens), Q96KQ7; 350,000 tested, 8.8% active; Potency, µM (top dose mostly 102 µM), actives largely listed as inhibitors; G9a H3K9 monomethylation, AlphaScreen, 2 h; note: nearly all actives have a fitted effect of over 75% in size
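Chemiluminescent proximity detection of H3K9 monomethylation, read after 10 min bead incubation in the dark. Reaction: 20 nM G9a, 500 nM biotin-H3K9 peptide, 20 uM SAM cofactor, 2 h, room temperature, following 15 min enzyme-compound preincubation.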
BAZ2B inh: qHTS Assay for Inhibitors of BAZ2B; AID 504333, 2011; 360,000 tested, 4.4% active; Potency, µM (doses to about 114 µM), actives largely listed as inhibitors; Bromodomain adjacent to zinc finger domain protein 2B (Homo sapiens), Q9UIF8; AlphaScreen BAZ2B-H3K14Ac peptide displacement; note: nearly all actives have a fitted effect of over 60% in size
Target sequence (Q9UIF8 whole entry, looked up, the tested form may be a part): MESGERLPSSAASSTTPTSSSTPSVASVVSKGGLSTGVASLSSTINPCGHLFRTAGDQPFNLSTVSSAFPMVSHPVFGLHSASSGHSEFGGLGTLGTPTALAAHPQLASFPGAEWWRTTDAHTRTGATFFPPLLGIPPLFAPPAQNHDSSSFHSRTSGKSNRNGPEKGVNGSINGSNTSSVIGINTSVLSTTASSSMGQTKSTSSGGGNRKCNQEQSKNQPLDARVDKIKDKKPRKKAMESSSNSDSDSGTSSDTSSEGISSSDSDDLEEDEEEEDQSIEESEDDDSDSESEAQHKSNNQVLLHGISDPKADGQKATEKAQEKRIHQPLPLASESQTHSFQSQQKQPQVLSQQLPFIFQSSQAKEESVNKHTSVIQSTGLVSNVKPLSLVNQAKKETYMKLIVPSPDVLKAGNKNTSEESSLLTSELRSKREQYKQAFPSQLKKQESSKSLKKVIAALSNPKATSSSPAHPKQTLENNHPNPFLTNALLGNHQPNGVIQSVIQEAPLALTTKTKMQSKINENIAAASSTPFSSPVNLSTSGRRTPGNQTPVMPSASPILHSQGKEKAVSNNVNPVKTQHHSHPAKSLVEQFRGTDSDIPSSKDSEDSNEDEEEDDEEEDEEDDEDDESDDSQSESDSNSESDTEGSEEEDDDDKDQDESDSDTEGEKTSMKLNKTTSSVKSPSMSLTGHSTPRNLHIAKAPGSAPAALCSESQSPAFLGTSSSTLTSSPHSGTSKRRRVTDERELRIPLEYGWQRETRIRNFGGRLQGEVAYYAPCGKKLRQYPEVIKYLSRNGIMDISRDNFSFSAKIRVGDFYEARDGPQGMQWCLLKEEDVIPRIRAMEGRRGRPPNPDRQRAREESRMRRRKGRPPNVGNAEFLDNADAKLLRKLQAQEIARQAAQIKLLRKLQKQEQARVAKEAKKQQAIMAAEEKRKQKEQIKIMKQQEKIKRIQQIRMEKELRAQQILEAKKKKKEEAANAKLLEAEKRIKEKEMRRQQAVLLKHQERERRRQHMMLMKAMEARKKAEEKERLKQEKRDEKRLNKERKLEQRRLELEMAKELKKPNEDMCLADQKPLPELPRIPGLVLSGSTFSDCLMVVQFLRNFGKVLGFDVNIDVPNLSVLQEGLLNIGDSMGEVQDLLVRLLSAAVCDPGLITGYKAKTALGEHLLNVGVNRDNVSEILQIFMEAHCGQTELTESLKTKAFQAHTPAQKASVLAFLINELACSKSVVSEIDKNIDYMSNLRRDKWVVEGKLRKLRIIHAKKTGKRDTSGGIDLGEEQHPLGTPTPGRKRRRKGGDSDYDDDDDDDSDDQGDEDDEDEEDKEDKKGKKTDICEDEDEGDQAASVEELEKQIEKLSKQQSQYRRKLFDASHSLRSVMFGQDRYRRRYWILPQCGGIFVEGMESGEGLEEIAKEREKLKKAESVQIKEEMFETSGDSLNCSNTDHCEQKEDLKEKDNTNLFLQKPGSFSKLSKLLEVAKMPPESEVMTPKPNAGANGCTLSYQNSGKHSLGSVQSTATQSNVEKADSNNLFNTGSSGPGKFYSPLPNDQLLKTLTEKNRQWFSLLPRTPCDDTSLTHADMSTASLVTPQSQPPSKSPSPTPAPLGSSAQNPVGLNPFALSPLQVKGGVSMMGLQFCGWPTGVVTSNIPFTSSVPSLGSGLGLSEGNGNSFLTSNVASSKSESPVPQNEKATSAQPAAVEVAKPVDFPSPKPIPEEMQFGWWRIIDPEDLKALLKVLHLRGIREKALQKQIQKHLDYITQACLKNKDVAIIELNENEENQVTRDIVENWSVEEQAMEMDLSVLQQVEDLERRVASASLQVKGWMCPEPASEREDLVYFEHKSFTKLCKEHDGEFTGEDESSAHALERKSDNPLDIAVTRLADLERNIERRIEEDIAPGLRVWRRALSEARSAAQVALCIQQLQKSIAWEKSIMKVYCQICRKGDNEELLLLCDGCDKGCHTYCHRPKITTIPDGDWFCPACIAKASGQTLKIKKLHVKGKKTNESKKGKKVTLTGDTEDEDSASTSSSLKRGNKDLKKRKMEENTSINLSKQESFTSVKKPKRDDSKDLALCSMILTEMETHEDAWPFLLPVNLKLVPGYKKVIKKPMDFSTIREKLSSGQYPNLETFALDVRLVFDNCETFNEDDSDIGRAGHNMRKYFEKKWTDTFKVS
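Complex of BAZ2B and biotin-H3K14Ac (50 nM apiece) forms over 30 min at RT, then faces library compounds up to 110 uM for another 30 min; AlphaScreen beads added, 20 min dark incubation, luminescence read.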
HP1b chromo inh: HTS for Inhibitors of HP1-beta Chromodomain Interactions with Methylated Histone Tails. 390,000 tested, 0.56% active. AlphaScreen HP1-beta / biotin-H3K9me3 peptide binding. AID 540317, 2011. Chromobox protein homolog 1 (Homo sapiens), P83916. Potency, µM (titrated, usually from 114 µM), hits mostly inhibitors; note: nearly all actives have a fitted effect of over 70% in size
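HP1-beta protein (50 nM final) preincubated 30 min at room temperature with biotinylated H3(1-18)K9me3 peptide (50 nM) in PBS pH 7.4, 0.01% Tween-20, then compound added for 30 min. AlphaScreen streptavidin donor/nickel chelate acceptor beads (10 ug/mL final), 30 min dark, luminescence read.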
Hits are given with their value; i = inactive; ? = inconclusive; nt = no result given; ! = not confirmed by another sample; [ ] = remark or other dose. Calls come from the whole dose curve; as a rule, active = well fitted inhibition curve with a large enough effect; inconclusive = small, poorly fitted or top-dose-only effect; inactive = no such curve, though single readings can be large or run the other way.

SMILES | JMJD2A Tudor inh | L3MBTL1 block | G9a block | BAZ2B inh | HP1b chromo inh
c1ccc2nc3ccccc3nc2c1 | i | i | 44.7µM | i | i
CC(C)N(CC[C@@](C(N)=O)(c1ccccc1)c1ccccn1)C(C)C | nt | nt | i[12.7 µM] | nt | nt
CC(=O)O[C@H]1[C@H]2[C@@H](OC(=O)Cc3ccccc3)[C@@H](C)C[C@]2(OC(C)=O)C(=O)/C(C)=C/[C@@H]2[C@H](CC[C@@]13CO3)C2(C)C | nt | nt | i | nt | nt
CN1CCN(c2cccc3c2C(=O)c2ccccc2C3=O)CC1 | ? | i | ? | ? | i
Cc1noc(C)c1C(=O)N1CCC[C@@]2(CCN(CC(C)C)C2)C1 | nt | nt | i[12.7 µM] | nt | nt
Cn1c(=O)n(C)c2cc(CNCCc3ccccc3)ccc21 | i | nt | i | i | i
Cc1ccc(C2C(S(C)(=O)=O)=C(O)C(=O)N2c2ccccc2)cc1 (stereo unspecified) (tested in a mixture with another compound) | ? | i | 70.8µM | ? | i
O=C1NC(=O)C(=Cc2ccc(Sc3ccccc3)o2)C(=O)N1 | ? | i | i[12.7 µM] | ? | i
CN1C(=O)C(C2c3ccccc3C(=O)N2Cc2ccccc2)C(=O)N(C)C1=O (stereo unspecified) | i | nt | ? | 79.4µM | i
CCn1ccnc1CN1CCCC(C(=O)c2ccc(OC)cc2OC)C1 (stereo unspecified) | i | i | i | i | i
NCC1OC(O[C@@H]2[C@H](O)[C@@H](OC3C(O)C(N)CC(N)C3OC3OC(CO)C(O)C(O)C3N)O[C@@H]2CO)C(N)C(O)C1O (stereo partly specified) | nt | nt | i[12.7 µM] | nt | nt
O=P(/C(=N/O)N1CCCCC1)(N1CCOCC1)N1CCOCC1 | i | i | 56µM | i | i
S=c1[nH]nc(-c2ccccc2)n1C1C=CCCC1 (stereo unspecified) | 3.16µM | i | ? | i | i
COc1cc(OC)c(OC)cc1CNCCc1ccc2c(c1)OCO2 | 32µM | i | 28µM | ? | i
C=CCN1C(=O)NC(=O)/C(=C/C=C/c2ccccc2)C1=O | i | nt | 8.9µM | ? | ?
Cc1cccc(N2CCN(C(=O)C34CC5CC(CC(C5)C3)C4)CC2)c1C | i | nt | 1.58µM | i | i
CN1C(=O)C(C2c3ccccc3C(=O)N2Cc2ccc([N+](=O)[O-])cc2)C(=O)N(C)C1=O (stereo unspecified) | i | i | nt | i | i
Oc1ccc2c3c1O[C@H]1c4[nH]c5c(c4C[C@@]4(O)[C@@H](C2)N(CC2CC2)CC[C@]314)C[C@@]1(O)[C@H]2Cc3ccc(O)c4c3[C@@]1(CCN2CC1CC1)[C@H]5O4 | nt | nt | 14.1µM | nt | nt
O=C1CC(N2CC=C(c3ccccc3)CC2)C(=O)N1c1ccc(F)cc1 (stereo unspecified) | ? | i | 10µM | i | i
C=C(C)[C@H]1CN[C@H](C(=O)O)[C@H]1CC(=O)O | 40µM | nt | i[12.7 µM] | nt | ?
c1ccc(Nc2ccc(Nc3ccccc3)cc2)cc1 | 20µM | ? | i[0.501 µM] | 28µM | ?
Cn1c(=O)n(C)c2cc(CNCCc3ccc(F)cc3)ccc21 | i | nt | i | i | i
Oc1ccc(CC2CC3CCN2CC3)cc1O (stereo unspecified) | 28µM | i | ? | i | i
CCC[C@@](C)(COC(N)=O)COC(=O)NC(C)C | nt | nt | i[21.5 µM] | nt | nt
Cc1ccc(/C=C2/C(=O)NC(=O)N(CCc3ccc(F)cc3)C2=O)s1 | ? | i | i | i | i
SMILES | JMJD2A Tudor inh | L3MBTL1 block | G9a block | BAZ2B inh | HP1b chromo inh
Nc1c(C(=O)Nc2ccc(OC(F)(F)F)cc2)sc2nc3c(cc12)N1CCC3CC1 | i | nt | i | i | i
CN(CCc1ccccn1)Cc1ccc(Cl)cc1 | 6.31µM | nt | 10µM | 44.7µM | ?
C=CCN1C(=O)NC(=O)/C(=C/c2ccc(OC)c(COc3ccc(NC(C)=O)cc3)c2)C1=O | i | i | nt | i | i
CC1Oc2cc3c(-c4c(O)cc(O)c5c(O)c6c(cc45)OC(C)C(C)C6=O)c(O)cc(O)c3c(O)c2C(=O)C1C (stereo unspecified) | 44.7µM | 2µM | 12.6µM | 31.6µM | ?
Cc1c(C=C2C(=O)N(C)C(=S)N(C)C2=O)c2ccccc2n1CC(=O)NCC1CCCO1 (stereo unspecified) | i | nt | 14.1µM | ? | i
CN(C)[C@@H](Cc1ccccc1)c1ccccc1 | nt | nt | i[12.7 µM] | nt | nt
O=C1CN=C(c2ccccc2)c2cc(Cl)ccc2N1Cc1ccc(Cl)cc1 | i | nt | i | i | i
CCCN1CCC[C@@H]2Cc3cn[nH]c3C[C@H]21 | nt | nt | i | nt | nt
CCCN1CCCC2Cc3nc(N)ncc3CC21 (stereo unspecified) | nt | nt | i | nt | nt
CNC(=S)N(C)CCc1cc2c(c(OC)c1C=C1C(=O)NC(=O)NC1=O)OCO2 | i | i | 79µM | ? | i
NCCc1ccccn1 | nt | nt | i | nt | nt
